Compounds with a hit are over-represented: about 16% of the library has one in this group of screens.
DT40 TDP1 CPT: qHTS for Inhibitors of human tyrosyl-DNA phosphodiesterase 1 (TDP1): qHTS in cells in presence of CPT | AID 686979, 2013 | 12% of 420,000 active | chicken DT40 Tdp1-/-;hTDP1 cells + 20 nM CPT, ATP luminescence, 48 h | Potency, µM (series often up to 46.2 µM), inactives show at the highest dose activity change, negative = growth inhibition, most hits filed as inhibitors; note: potency is the fitted concentration of half-maximal effect; % is set by controls: 0 for no effect and ±100 for the full control effect; nearly all actives have a fitted effect of over 55% in size
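Chicken DT40 Tdp1-/- cells stably complemented with human TDP1 were seeded at 400 cells/well in medium containing 20 nM camptothecin, exposed to pin-transferred compounds, and grown at 37 °C for at least 48 hr. Viability was read as ATP luminescence.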
uPA surface inh: qHTS for Inhibitors of Cell Surface uPA Generation. Potency, µM (titrated, usually from 38.3 µM), for the others: top-dose activity change, negative = inhibition, hits mostly inhibitors. cell surface uPA generation assay, qHTS. AID 540303, 2011. 0.31% of 330,000 active; active = well fitted inhibition curve with a large enough effect; inconclusive = small, poorly fitted or top-dose-only effect; inactive = no such curve, though single readings can be large or run the other way; tested in mouse RAW 264.7 cells; note: potency is the fitted concentration of half-maximal effect; % is set by controls: 0 for no effect and ±100 for the full control effect; nearly all actives have a fitted effect of over 55% in size
TDP1 cell noCPT: qHTS for Inhibitors of human tyrosyl-DNA phosphodiesterase 1 (TDP1): qHTS in cells in absence of CPT; DT40 Tdp1-/- hTDP1 cells, no CPT, ATP luminescence, 48 h; Potency, µM (top dose mostly 46.2 µM), without a hit: at the top dose activity change, negative = growth inhibition, actives largely listed as inhibitors; 15% of 420,000 active; note: potency is the fitted concentration of half-maximal effect; % is set by controls: 0 for no effect and ±100 for the full control effect; nearly all actives have a fitted effect of over 55% in size
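Cells were dispensed at 400 per well, compounds added by pin tool, plates incubated ≥48 hr at 37 °C, then CellTiter-Glo added for 30 min at room temperature before luminescence reading. Line: DT40 Tdp1-/- complemented with hTDP1; camptothecin omitted.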
TDP1 block: qHTS Assay for Inhibitors of Tyrosyl-DNA Phosphodiesterase (TDP1) | 0.28% of 350,000 active | recombinant TDP1, AlphaScreen DNA substrate cleavage | Potency, µM (doses to about 130 µM), without a hit: at the highest dose activity change, negative = inhibition, most hits filed as inhibitors; note: potency is the fitted concentration of half-maximal effect; % is set by controls: 0 for no effect and ±100 for the full control effect; nearly all actives have a fitted effect of over 40% in size
Target sequence (Q9NUW8 whole entry, looked up): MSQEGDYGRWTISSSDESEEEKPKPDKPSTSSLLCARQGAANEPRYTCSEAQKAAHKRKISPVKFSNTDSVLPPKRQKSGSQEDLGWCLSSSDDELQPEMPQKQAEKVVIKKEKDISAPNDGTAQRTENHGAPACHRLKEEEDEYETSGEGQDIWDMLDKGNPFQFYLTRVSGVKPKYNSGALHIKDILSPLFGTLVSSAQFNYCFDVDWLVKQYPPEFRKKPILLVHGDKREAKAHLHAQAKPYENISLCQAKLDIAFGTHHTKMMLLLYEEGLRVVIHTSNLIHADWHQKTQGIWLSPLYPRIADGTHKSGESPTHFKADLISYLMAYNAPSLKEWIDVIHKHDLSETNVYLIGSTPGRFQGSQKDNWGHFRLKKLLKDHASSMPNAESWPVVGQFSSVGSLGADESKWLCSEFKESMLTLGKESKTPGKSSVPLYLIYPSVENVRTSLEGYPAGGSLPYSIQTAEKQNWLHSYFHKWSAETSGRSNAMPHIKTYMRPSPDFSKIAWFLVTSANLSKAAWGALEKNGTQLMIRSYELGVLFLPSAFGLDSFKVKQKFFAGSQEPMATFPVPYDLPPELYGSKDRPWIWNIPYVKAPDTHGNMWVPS
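Steps: enzyme plus compound, 15 min RT; add biotin/phosphotyrosine-FITC oligonucleotide (15 nM final), react 5 min; add donor/acceptor beads (10 ug/ml final), 10 min; read AlphaScreen. Tdp1 at 1 nM final.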
miR-21 reporter: qHTS Assay for Modulators of miRNAs and/orActivators of miR-21; AID 2288, 2010; 340,000 tested, under 10 active; Potency, µM (top dose mostly 38.3 µM), inactives show at the highest dose activity change, positive = activation, hits mostly activators; HeLa miR-21 FLuc reporter, luciferase, 48 h;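 note: % of control where 0% means no effect; miR-21 action dims this reporter so a rising signal means less miR-21 action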
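Using DMEM plus 10% FBS, HeLa miR-21-FLuc cells are incubated with test compounds (final up to about 40uM) for 48 hours; firefly luciferase signal is then imaged following reagent-mediated lysis.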
Starred values were filed as active, the others as inactive; ? = inconclusive; . = not tested or not shown; ! = not active in a repeat; [ ] = remark or other dose. Unless noted, calls come from the whole dose curve; as a rule, active = well fitted curve in the direction sought with a large enough effect; inconclusive = small, poorly fitted or top-dose-only effect, or another doubt; inactive = no such curve, though single readings can be large; an effect the other way counts as inactive or inconclusive.

SMILES | DT40 TDP1 CPT | uPA surface inh | TDP1 cell noCPT | TDP1 block | miR-21 reporter
Cc1[nH]c2ccccc2c1/C=N/NC(=S)NC(C)C | ? | 1.5% | ? | 8.2% | -21.1%
CCn1c(=O)c2sccc2n2c(CCCC(=O)NCc3cccnc3)nnc12 | 19.9% | -14.8% | 0.5% | 4.5% | 4.5%
CCCN1CNc2c(c(=O)[nH]c(=S)n2CCc2c(Cl)cccc2Cl)C1 | 15.8µM* | . | 12.6µM* | 0.5% | .
O=C(CC1SC(=O)NC1=O)Oc1ccc(/C=N/NC(=O)c2ccccc2O)cc1 (centres undefined) | -0.9% | -7.7% | -10.8% | 5.0% | -29.4%
Oc1ccc2ccccc2c1CN1CC2CCC(CC2)C1 | ? | 1.5% | ? | . | .
CCCCCCN1C[C@H](O)[C@@H](n2cc(COC(=O)c3ccccc3)nn2)C[C@@H]1c1ccccc1 | -25.2% | . | -5.0% | . | .
CC(C)(C)c1ccc(C2Sc3ccccc3NC3=C2C(=O)c2ccccc23)cc1 (centres undefined) | 16.4µM* | . | ? | 4.8%[12.3 µM] | ?
Cc1cc(C(=O)Nc2ccc(Br)cn2)sc1C | -17.2% | ? | -12.0% | -5.5%[56.1 µM] | .
Cc1cc(C)c(OCCNCc2ccccc2)c(C)c1 | ? | 0.1% | ? | . | -2.3%
C[C@H](CO)N1C[C@H](C)[C@@H](CN(C)C(=O)NC2CCCC2)Oc2cc(Br)ccc2S1(=O)=O | -29.8% | . | ? | . | .
O/N=C(/C[n+]1ccsc1)c1ccc(I)cc1 | 5.01µM* | . | 3.55µM* | . | .
CCOc1ccc(CCNC(=O)c2ccc3c(c2)N(Cc2ccccc2F)C(=O)c2ccccc2S3=O)cc1OCC (centres undefined) | ? | . | 23.1µM* | 6.9% | 0.1%
CCc1ccc(N2C(=O)CS(=O)(=O)C23C(=O)N(Cc2ccccc2)c2ccccc23)cc1 (centres undefined) | ? | . | ? | 4.2% | -1.4%
CC(C)(C)OC(=O)N1CCN(c2ccc(CNC(=O)c3ccc(Cl)cc3)cc2)CC1 | ? | -6.1% | ? | 2.0% | 26.7%
CCc1nc2c(OCC3COc4ccccc4O3)cccn2c1N(C)C(=O)c1ccccc1F (centres undefined) | 20.6µM* | . | 20.6µM* | . | .
CCc1ccccc1N(CC(=O)NC1CCCCC1)C(=O)CCC(=O)Nc1ccccn1 | -15.3% | 0.0% | -17.5% | 1.6% | 0.6%
COC(=O)c1ccc(C2/C(=C(\O)c3cccc(OC)c3)C(=O)C(=O)N2CCCN(C)C)cc1 (centres undefined) | 2.3% | 0.7% | -9.0% | -5.4% | -2.8%
CCn1c(SCc2nc3scc(-c4ccccc4)c3c(=O)[nH]2)nnc1-c1cccs1 | 20.6µM* | -0.5% | 20.6µM* | 2.3% | 14.1%
c1ccc(-c2ccc(N3CC[C@@]4(CCCNC4)C3)cc2)cc1 | 18.4µM* | . | 20.6µM* | . | .
Cc1ccc(S(=O)(=O)N2C[C@@H]3c4ccccc4N(S(=O)(=O)c4ccc(C)cc4)[C@@H]3[C@@H](C)C2CC(=O)c2ccccc2)cc1 (some centres undefined) | 3.8% | -1.7% | -3.3% | -0.8%[56.1 µM] | .
CCOC(=O)C1=CCCN(S(=O)(=O)c2ccc(C)cc2)C1 | ? | . | 20.6µM* | . | .
COc1cc(-c2cc3n(C)c(C)c(CCC(=O)NC4CCC(C)CC4)c(=O)n3n2)cc(OC)c1OC (centres undefined) | 14.6µM* | . | 13µM* | 5.5% | 1.3%
CNC(=S)N/N=C/c1ccc(C(C)C)cc1 | 13µM* | -4.7% | 7.31µM* | . | .
CC(=O)NC(CSC(CC(=O)c1ccco1)c1ccc(C)cc1)C(=O)O (centres undefined) | ? | ? | 16.4µM* | 0.0% | -8.0%
N#CC(C#N)=C(Nc1ccc(F)cc1)SCc1cccc(Br)c1 | 2.91µM* | -16.3% | 2.31µM* | 2.6% | ?
O=C(NC(=S)Nc1nc2ccccc2s1)c1cccs1 | 16.4µM* | 0.3% | 18.4µM* | 3.4% | -66.2%
CCOC(=O)C1=C(CCc2ccccc2)NC(=O)NC1c1cccc([N+](=O)[O-])c1 (centres undefined) | -7.4% | 4.0% | -19.4% | . | 0.3%
Cc1ccc2oc(C(=O)NCc3ncc(C)[nH]3)c(C)c2c1 | 5.17µM* | -17.1% | ? | 0.6% | 13.2%
